# Results filed as inconclusive are left out. Calls of active or inactive are those of the source. How the source made its calls, unless noted: active means hit-call score of the fitted dose curve at least 0.9, where 1 is the maximum; inconclusive means response in the unintended direction; inactive means score below 0.9.
# System: not listed separately
# Test: ATG_M_32_TRANS: Attagene TRANS-FACTORIAL HepG2 Assay for M32 Transcription Factor (Internal Marker) (AID 2282984);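 further: transcript level of a background control reporter unit measured by RT-PCR and capillary electrophoresis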
# Settings: HepG2 Attagene TRANS M32 internal marker reporter
# How it was run: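 Internal-marker readout from a multiplexed transcription reporter panel. HepG2 cells were transfected with GAL4-UAS reporter units, treated 24 hours, and reporter transcript levels determined by fluorescence after RT-PCR and capillary separation.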
row,Compound,outcome
1,O=[N+]([O-])c1ccc(CO)cc1,inactive
2,NC(=O)C1CO1 (stereo not given),inactive
3,CCCCC(CC)COCC1CO1 (stereo not given),inactive
4,c1cc(C(c2ccc(OCC3CO3)cc2)C(c2ccc(OCC3CO3)cc2)c2ccc(OCC3CO3)cc2)ccc1OCC1CO1 (stereo not given),inactive
5,CC(=O)C=CC1C(C)=CCC(C)C1(C)C (stereo not given),inactive
6,CC1=Nc2ccc3ccccc3c2C1(C)C,inactive
7,O=C1CCCC1,inactive
8,O=S(=O)(O)c1cc(S(=O)(=O)O)c2ccc3c(S(=O)(=O)O)cc(S(=O)(=O)O)c4ccc1c2c43,inactive
9,C=C(C)[C@@H]1CCC2=CCC[C@@H](C)[C@]2(C)C1,inactive
10,COC(=O)c1cc(Cl)ccc1[N+](=O)[O-],inactive
11,CC(C)C(=O)C(C)C,inactive
12,CC(=O)OCC(C)OC(C)=O (stereo not given),inactive
13,CCCCC(CC)COC(=O)c1ccccc1 (stereo not given),inactive
14,CCCCCCCCC(=O)OCC,inactive
15,CCCCCCCCCCCSCC(=O)O,inactive
16,CC(=O)Nc1nnc(S(N)(=O)=O)s1,inactive
17,CC(C)=CCCC(C)C=O (stereo not given),inactive
18,CO[Si](CCC1CCC2OC2C1)(OC)OC (stereo not given),inactive
19,CC1=NC(C)OC1C (stereo not given),inactive
20,N=c1ccn2c(n1)O[C@H]1[C@H](O)[C@@H](CO)O[C@H]12,inactive
21,CCCCCCCCCCCCCCCC[N+](C)(C)CC,inactive
22,CCc1nccnc1C,inactive
23,OCCCS,inactive
24,FC(F)(F)C(=NOCC1OCCO1)c1ccc(Cl)cc1,inactive
25,NC(CO)(CO)CO,inactive
26,Cc1cc(C)c(C(=O)O)c(C)c1,inactive
27,CCOC(=O)c1ccc(N(C)C)cc1,inactive
28,O=Nc1ccc(O)cc1,inactive
29,C(=CC=Nc1ccccc1)C=CNc1ccccc1,inactive

# Target: Nuclear receptor subfamily 4 group A member 2 (Homo sapiens) (UniProt P43354)
# Test: ATG_NURR1_TRANS: Attagene TRANS-FACTORIAL HepG2 Assay for human Nuclear Receptor Related Protein 1 (NURR1) (AID 2282985)
# Settings: HepG2 Attagene TRANS reporter, mRNA readout
# How it was run: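 Endpoint: reporter mRNA increase relative to DMSO. HepG2 cells transfected with reporter units, treated 24 h; RNA processed by RT-PCR, labelling, HpaI digestion and capillary electrophoresis.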
# Sequence of Nuclear receptor subfamily 4 group A member 2 (Homo sapiens) (P43354 whole entry, looked up): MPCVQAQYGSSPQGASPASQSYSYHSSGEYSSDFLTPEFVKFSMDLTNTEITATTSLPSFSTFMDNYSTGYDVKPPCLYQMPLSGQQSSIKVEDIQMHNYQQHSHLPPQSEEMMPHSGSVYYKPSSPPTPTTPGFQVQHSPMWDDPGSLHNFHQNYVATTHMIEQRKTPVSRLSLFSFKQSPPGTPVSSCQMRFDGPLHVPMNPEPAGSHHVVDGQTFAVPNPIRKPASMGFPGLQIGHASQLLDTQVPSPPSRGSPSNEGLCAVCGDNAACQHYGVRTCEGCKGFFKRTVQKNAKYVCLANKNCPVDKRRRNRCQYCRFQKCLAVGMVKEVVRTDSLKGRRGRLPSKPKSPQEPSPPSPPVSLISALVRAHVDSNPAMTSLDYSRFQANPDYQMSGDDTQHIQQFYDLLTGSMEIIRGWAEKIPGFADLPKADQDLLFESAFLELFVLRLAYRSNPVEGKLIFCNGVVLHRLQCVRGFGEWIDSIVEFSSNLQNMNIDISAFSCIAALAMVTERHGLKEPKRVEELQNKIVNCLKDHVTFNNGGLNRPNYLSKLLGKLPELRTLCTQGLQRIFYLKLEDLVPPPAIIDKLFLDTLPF
Compound,outcome,AC50
O=[N+]([O-])c1ccc(CO)cc1,inactive,–
CC(=O)C=CC1C(C)=CCC(C)C1(C)C (stereo not given),inactive,–
c1ccc2c(c1)ccc1ncccc12,inactive,–
CC1=Nc2ccc3ccccc3c2C1(C)C,inactive,–
O=C1CCCC1,inactive,–
O=S(=O)(O)c1cc(S(=O)(=O)O)c2ccc3c(S(=O)(=O)O)cc(S(=O)(=O)O)c4ccc1c2c43,inactive,–
C=C(C)[C@@H]1CCC2=CCC[C@@H](C)[C@]2(C)C1,inactive,–
CC(C)C(=O)C(C)C,inactive,–
CCCCC(CC)COC(=O)c1ccccc1 (stereo not given),inactive,–
CCCCCCCCC(=O)OCC,inactive,–
CCCCCCCCCCCSCC(=O)O,–,23 µM (active)
C=C(C)C(=O)OCCOc1ccccc1,inactive,–
Cc1ccc(C(C)c2ccc(C)c(C)c2)cc1C,inactive,–
CC(C)=CCCC(C)C=O (stereo not given),inactive,–
CC1=NC(C)OC1C (stereo not given),inactive,–
CCCCCCCCCCCCCCCC[N+](C)(C)CC,inactive,–
CCc1nccnc1C,inactive,–
OCCCS,inactive,–
FC(F)(F)C(=NOCC1OCCO1)c1ccc(Cl)cc1,–,100 µM (active)
NC(CO)(CO)CO,inactive,–
CCOC(=O)c1ccc(N(C)C)cc1,inactive,–
C=C1C2CCC(C2)C1(C)C (stereo not given),inactive,–
O=Nc1ccc(O)cc1,inactive,–
C(=CC=Nc1ccccc1)C=CNc1ccccc1,inactive,–
COCc1c(C(C)C)nc(C(C)C)c(/C=C/[C@@H](O)C[C@@H](O)CC(=O)O)c1-c1ccc(F)cc1,inactive,–
SCCc1cnccn1,inactive,–

# Target: Transcriptional activator Myb (Homo sapiens) (UniProt P10242)
# Test: ATG_Myb_CIS: Attagene CIS-FACTORIAL HepG2 Assay for human Myeloblastosis (Myb) Proto-Oncogene Transcription Factor (AID 2282986; active means hit-call score of the fitted dose curve at least 0.9, where 1 is the maximum; inactive means score below 0.9)
# Settings: HepG2 Attagene CIS-FACTORIAL Myb reporter transcription; actives raise or lower the signal
# How it was run: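 HepG2, transient MRTU transfection (cis-element promoters, endogenous TF activity), 24 h compound exposure. Readout: reporter mRNA via RT-PCR, 6-FAM labeling, HpaI digest, capillary electrophoresis. Gain/loss fit vs DMSO.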
# Sequence of Transcriptional activator Myb (Homo sapiens) (P10242 whole entry, looked up): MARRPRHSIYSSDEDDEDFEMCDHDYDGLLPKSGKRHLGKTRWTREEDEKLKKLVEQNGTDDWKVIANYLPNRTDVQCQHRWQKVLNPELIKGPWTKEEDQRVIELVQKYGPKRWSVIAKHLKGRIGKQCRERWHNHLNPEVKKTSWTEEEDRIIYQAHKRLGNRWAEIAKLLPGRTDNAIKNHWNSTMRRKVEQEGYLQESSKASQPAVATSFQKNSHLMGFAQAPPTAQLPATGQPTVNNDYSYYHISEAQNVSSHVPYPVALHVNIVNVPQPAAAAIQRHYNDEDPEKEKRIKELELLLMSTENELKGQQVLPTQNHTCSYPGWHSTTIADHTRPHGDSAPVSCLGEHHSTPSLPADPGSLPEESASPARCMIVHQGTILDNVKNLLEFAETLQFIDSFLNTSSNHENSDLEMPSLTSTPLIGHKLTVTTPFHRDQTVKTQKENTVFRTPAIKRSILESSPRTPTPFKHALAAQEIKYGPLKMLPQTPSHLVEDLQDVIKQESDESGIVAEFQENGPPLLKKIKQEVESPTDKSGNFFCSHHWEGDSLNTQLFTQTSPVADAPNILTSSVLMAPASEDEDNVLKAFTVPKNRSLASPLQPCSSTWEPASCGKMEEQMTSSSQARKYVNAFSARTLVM
Compound,outcome,AC50
O=[N+]([O-])c1ccc(CO)cc1,inactive,–
NC(=O)C1CO1 (stereo not given),inactive,–
CCCCC(CC)COCC1CO1 (stereo not given),inactive,–
c1cc(C(c2ccc(OCC3CO3)cc2)C(c2ccc(OCC3CO3)cc2)c2ccc(OCC3CO3)cc2)ccc1OCC1CO1 (stereo not given),inactive,–
CC(=O)C=CC1C(C)=CCC(C)C1(C)C (stereo not given),inactive,–
c1ccc2c(c1)ccc1ncccc12,inactive,–
CC1=Nc2ccc3ccccc3c2C1(C)C,inactive,–
O=C1CCCC1,inactive,–
O=S(=O)(O)c1cc(S(=O)(=O)O)c2ccc3c(S(=O)(=O)O)cc(S(=O)(=O)O)c4ccc1c2c43,inactive,–
C=C(C)[C@@H]1CCC2=CCC[C@@H](C)[C@]2(C)C1,inactive,–
COC(=O)c1cc(Cl)ccc1[N+](=O)[O-],inactive,–
CC(C)C(=O)C(C)C,inactive,–
CC(=O)OCC(C)OC(C)=O (stereo not given),inactive,–
CNC(=S)N(C)C,inactive,–
CCCCC(CC)COC(=O)c1ccccc1 (stereo not given),inactive,–
CCCCCCCCC(=O)OCC,inactive,–
CCCCCCCCCCCSCC(=O)O,inactive,–
C=C(C)C(=O)OCCOc1ccccc1,inactive,–
c1cc(N(CC2CO2)CC2CO2)ccc1OCC1CO1 (stereo not given),inactive,–
Cc1ccc(C(C)c2ccc(C)c(C)c2)cc1C,–,125 µM (active)

Compound,outcome,AC50
CC(=O)Nc1nnc(S(N)(=O)=O)s1,inactive,–
OC1CCCCCCCCCCC1,inactive,–
CCC(CC)C(=O)O,inactive,–
CC(C)=CCCC(C)C=O (stereo not given),inactive,–
CO[Si](CCC1CCC2OC2C1)(OC)OC (stereo not given),inactive,–
CC1=NC(C)OC1C (stereo not given),inactive,–
N=c1ccn2c(n1)O[C@H]1[C@H](O)[C@@H](CO)O[C@H]12,inactive,–
CCCCCCCCCCCCCCCC[N+](C)(C)CC,inactive,–
CCc1nccnc1C,inactive,–
OCCCS,inactive,–
FC(F)(F)C(=NOCC1OCCO1)c1ccc(Cl)cc1,inactive,–
NC(CO)(CO)CO,inactive,–
Cc1cc(C)c(C(=O)O)c(C)c1,inactive,–
O=C1CCCCCCCCCCC(=O)OCCO1,inactive,–
CCOC(=O)c1ccc(N(C)C)cc1,inactive,–
C=C1C2CCC(C2)C1(C)C (stereo not given),inactive,–
O=Nc1ccc(O)cc1,inactive,–
C(=CC=Nc1ccccc1)C=CNc1ccccc1,inactive,–
COCc1c(C(C)C)nc(C(C)C)c(/C=C/[C@@H](O)C[C@@H](O)CC(=O)O)c1-c1ccc(F)cc1,inactive,–
SCCc1cnccn1,inactive,–

# — PubChem BioAssay (EPA / NIEHS)
